Test results taken from PubChem BioAssay AID485284 (NMMLSC, 2010).
Potency and affinity values are given separately.

Assay: loss of vesicle association with mouse CD8+ T cells – mouse 2C CD8+ T cells, flow cytometry, dose response (AID 485284);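 further: drosophila derived vesicles carrying Ld MHC with QL9 peptide plus B7-1 and ICAM-1; vesicle binding seen as anti-B7-1 PE fluorescence on CD8 gated cells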
Settings: 2C mouse CD8+ T cell-exosome binding; at 45 µM (top of the series)

In order of falling binding remaining, % of control:
1. O=C1CC(c2nc3ccccc3[nH]2)CN1Cc1ccccc1 (stereo not drawn)  207%
2. COc1ccc(CNC(=O)COC(=O)CCN2C(=O)C3CC=CCC3C2=O)cc1OC (stereo not drawn)  190%
3. CN1CCN(C(=O)c2cc3ccccc3cc2O)CC1  178%
4. O=C(N/N=C/c1cccc(OC(=O)c2ccccc2Cl)c1)c1cccnc1  168%
5. C/C(=N\NC(=O)c1ccco1)c1cc2ccccc2o1  160%
6. O=C(NCCC1=CCCCC1)C(=O)NCC(c1ccco1)N1CCN(c2ccccc2F)CC1 (stereo not drawn)  136%
7. CCCCN1C(=O)NC(NC(=O)C2CC2)(C(F)(F)F)C1=O (stereo not drawn)  136%
8. Cc1ccsc1C(=O)OCC(=O)N1CCN(c2ccccc2)CC1  129%
9. COc1cccc(NC(=O)Nc2ccc3nc(C)c(C)nc3c2)c1  129%
10. CN1CCN(S(=O)(=O)c2ccc(C(=O)Nc3ccccc3)cc2)CC1  124%
11. CCC1(c2ccccc2)NC(=O)N(CC(=O)Nc2cc(Cl)ccc2N2CCN(C)CC2)C1=O (stereo not drawn)  124%
12. COc1ccccc1NC(=O)Cn1cnc2sc(C)c(S(=O)(=O)N3CCCCC3)c2c1=O  115%
13. CCOC(=O)c1c(NC(=O)CN2C(=O)NC3(CCC(C)CC3)C2=O)sc(C)c1-c1ccc(C)cc1 (stereo not drawn)  108%
14. Cn1c(CNC(=O)CNC(=O)c2ccc(F)cc2)cc(=O)n(C)c1=O  99.6%
15. CCOC(=O)CSc1nc(COc2ccccc2)nc2ccccc12  99.6%
16. O=C(/C=C/c1ccc(Br)cc1)c1ccc(NC(=O)c2ccco2)cc1  98.2%
17. Cc1noc(C)c1C(=O)OC(C)C(=O)N1CCc2ccccc21 (stereo not drawn)  96.2%
18. CS(=O)(=O)NCc1ccccc1Br  95.9%
19. Cc1cc(S(=O)(=O)N2CCN(Cc3ccccc3)CC2)c(C)s1  94.5%
20. CCN(Cc1ccccc1)C(=O)c1ccc(C)c(S(=O)(=O)N2CCCCC2)c1  92.8%
21. O=C(NCc1ccccc1C(F)(F)F)C1CCC(=O)N(CCCc2ccccc2)C1 (stereo not drawn)  90.8%
22. CCOC(=O)c1cc2occc2n1CC(=O)NC1CCC(C)CC1 (stereo not drawn)  77%
23. O=C(COC(=O)C1(c2cccc(F)c2)CCCC1)NCc1ccc2c(c1)OCO2  72.1%
24. NC(=O)C1CCN(c2nc(-c3cc4ccccc4o3)cs2)CC1  44.2%
25. COc1ccccc1NS(=O)(=O)c1cc(NC(=O)CNC(=O)c2cc(C)cc(C)c2)ccc1C  40.9%
26. Cc1ccccc1CS(=O)(=O)CCC(=O)N1CCN(c2ccc(N3CCOCC3)nn2)CC1  40.8%
27. CCOc1ccc(Cl)cc1/C=N/NC(=O)c1ccccc1  35.5%
28. Cc1ccc(Cn2c([N+](=O)[O-])cnc2C)cc1  35%
29. C[N+]1(C)CC2([N+](=O)[O-])CC=C(Oc3ccccc3)C([N+](=O)[O-])(C2)C1 (stereo not drawn)  24.8%
30. CCOC(=O)N1CCC(=NNc2ncc(C(F)(F)F)cc2Cl)CC1  24.2%
31. COc1ccccc1C(=O)COC(=O)C1CCN(S(=O)(=O)c2ccc(C)c(C)c2)CC1  24.2%
32. Cc1ccc(C(C)C)c(OCC(=O)N2CCN(c3ncccn3)CC2)c1  17.4%
33. CCCCn1c(N)c(N(CCOC)C(=O)C2CC(=O)N(c3ccc(CC)cc3)C2)c(=O)[nH]c1=O (stereo not drawn)  17.2%
